Source: PubChem (National Center for Advancing Translational Sciences (NCATS))
This is a sample that favours compounds with a hit; in the whole collection about 5.7% have one here.
HT1080 IDH1KD tx: qHTS for induction of synthetic lethality in tumor cells producing 2HG: qHTS for the HT-1080-IDH1KD cell line; HT-1080 IDH1 knockdown viability, ATP luminescence, 48 h; Potency, µM (series often up to 46.1 µM), without a hit: at the highest dose activity, negative = toxicity, hits mostly cytotoxic; hit rate 2% among 360,000; AID 686971, 2013;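 also: 0% = DMSO wells and -100% = cell-free medium wells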
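IDH1KD HT-1080 cells, 750/well, RPMI + 5% FBS; compound pinned after 2 h settling; 48 h, 37 °C; CellTiter-Glo luminescence; % activity normalised to DMSO and no-cell wells; curves fitted, classed by r2 and efficacy.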
KB-3-1 tox: qHTS assay for MDR1-selective chemotherapeutics: Primary screen using the parental adenocarcinoma cell KB-3-1. KB-3-1 viability, CellTiter-Glo ATP luminescence, 72 h. Potency, µM (doses to about 46.1 µM), most hits filed as cytotoxic. hit rate 1.4% among 400,000; also: nearly all actives have a fitted effect of over 60% in size
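Parental KB-3-1 viability, qHTS format: 72 h compound exposure, 37 °C; CellTiter-Glo; media-only wells and DMSO plates as controls; concentration-effect fits on corrected data.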
HT1080NT lethal: qHTS for induction of synthetic lethality in tumor cells producing 2HG: qHTS for the HT-1080-NT fibrosarcoma cell line; Potency, µM (titrated, usually from 46.1 µM), for the others: at the highest dose activity, negative = less viability, hits mostly cytotoxic; HT-1080-NT fibrosarcoma viability, CellTiter-Glo ATP luminescence, 48 h; hit rate 1.6% among 360,000;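 also: NT is the 2HG producing partner of a matched IDH1 knockdown line; 0% = DMSO-treated cells and -100% = media-only wells without cells; nearly all actives have a fitted effect of over 55% in size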
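HT-1080-NT; 750 cells/well; 5% FBS RPMI; 48 h compound, 37 degrees C; CellTiter-Glo luminescence; curve fitting and curve-class assignment.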
KB-V1 cytotox: qHTS assay for MDR1-selective chemotherapeutics: Primary screen using the drug-selected MDR subline cells KB-V1; Potency, µM (titrated, usually from 46.1 µM), actives largely listed as cytotoxic; KB-V1 MDR cells viability, CellTiter-Glo, 72 h; hit rate 3.4% among 400,000; AID 1347076, 2019; also: nearly all actives have a fitted effect of over 60% in size
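Following 72 h at 37 degrees C with compound, KB-V1 cell viability was read by CellTiter-Glo luminescence, medium being phenol-red-free DMEM plus 10% FBS; concentration-response parameters came from normalized, curve-fitted qHTS data.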
* hit, by the source's call; i = inactive; ? = inconclusive; . = not tested or not shown; ! = a repeat was not active. Calls follow the shape of the dose curve; as a rule, active = well fitted curve in the direction sought with a large enough effect; inconclusive = small, poorly fitted or top-dose-only effect, or another doubt; inactive = no such curve, though single readings can be large; an effect the other way counts as inactive or inconclusive. Unless noted, % is scaled to controls: 0 for no effect and ±100 for the full control effect; potency is read from the fitted curve at half-maximal effect.

SMILES	HT1080 IDH1KD tx	KB-3-1 tox	HT1080NT lethal	KB-V1 cytotox
CCC[N+](C)(C)c1ccc(/C=C/c2ccncc2)cc1	.	1.46µM*	.	i
COc1ccc(-n2nc(C(=O)N3CCCCC3)c3c4ccccc4n(C)c3c2=O)cc1Cl	.	i	.	i
Cc1ccc(NC(=S)NNC(=O)c2nn(C)cc2Cl)cc1	3.5%	i	10.5%	i
Cc1[nH]n2c(=O)c3c(nc2c1-c1ccc(Cl)cc1)CCC3	-12.5%	8.2µM*	-10.5%	?
ClCCn1cnc2c(SCc3ccccc3)ncnc21	?	4.11µM*	1.2%	6.51µM*
O=Cc1[nH]c2ccccc2c1N(C(=O)CCl)c1ccccc1	23.1µM*	i	16.4µM*	i
Cc1cccc(CNS(=O)(=O)c2ccc(-c3coc(C)n3)cc2)c1	.	i	.	i
CCOCCCn1c(SCc2nc3ccccc3s2)nc2ccccc2c1=O	?	11.6µM*	?	2.31µM*
CCOc1ccc(CNC(=O)CCS(=O)(=O)c2cc3c4c(c2)CCN4C(=O)CC3)cc1OC	.	i	.	i
Cn1ccnc1C(=O)c1cc(SCC(=O)NCc2ccccc2)nc2ccccc12	?	?	10.3µM*	?
COc1cccc(CNC(=O)c2ccc3c(c2)N(C)C(=O)C2CCCCN32)c1 (stereo not drawn)	.	i	.	i
COc1ccc(-n2c(CCc3ccccc3)nnc2SCC(=O)c2ccc(Cl)cc2)cc1	-6.7%	?	7.6%	5.8µM*
O=C(CN1CCN(S(=O)(=O)c2ccc(Br)s2)CC1)NC1CCCCC1	2.5%	i	5.2%	10.3µM*
O=C(CSc1nnc(-c2ccc3c(c2)OCO3)n1-c1ccccc1)c1ccccc1	23.5%	i	14.7%	8.2µM*
COc1cc(-c2cc(C(=O)Nc3cccc(C(C)=O)c3)c3ccccc3n2)cc(OC)c1OC	?	?	-24.6%	20.6µM*
CN(C(=O)c1cccnc1)c1nc(-c2ccccc2)cs1	1.5%	i	-15.1%	20.6µM*
Cc1ccc(C)c(OCCn2c(CCNC(=O)C3CCCCC3)nc3ccccc32)c1	.	i	.	i
CCOC(=O)c1cc(-c2ccc(C)cc2)n(CCC(=O)N2CCN(c3ccccn3)CC2)c1C	3.6%	?	4.0%	1.16µM*
CCCn1nc(C(=O)NC2CCCc3ccccc32)c2ccccc2c1=O (stereo not drawn)	-25.7%	i	-20.3%	23.1µM*
COCCn1c(COc2ccc(C)cc2)nc2ccccc21	-18.7%	i	-9.8%	?
CN1C/C(=C\c2ccc(N3CCOCC3)cc2)C(=O)/C(=C/c2ccc(N3CCOCC3)cc2)C1	?	?	?	20.6µM*
Cc1nc(N)sc1-c1csc(Nc2ncccn2)n1	20.6µM*	i	?	i
Cc1c(C(=O)N2CCOCC2)sc2nc(-c3ccccc3)cn12	5.2%	i	8.5%	23.1µM*
CCC[C@H]1NC(=O)[C@H](C)N(C)C(=O)C(C)(C)C(=O)C(C)NC(=O)[C@H](Cc2ccc(OC)cc2)N(C)C(=O)[C@H](C(C)C)N(C)C(=O)CNC(=O)[C@H](CC(C)C)N(C)C(=O)CNC(=O)[C@H]([C@@H](C)CC)OC(=O)[C@H]1C (stereo partly drawn)	1.03µM*	i	0.82µM*	i
Cc1nc2c3ccccc3n(Cc3ccccc3F)c2s1	-22.7%	i	-19.2%	?
SMILES	HT1080 IDH1KD tx	KB-3-1 tox	HT1080NT lethal	KB-V1 cytotox
OC(c1cc(-c2cccc(Cl)c2)nc2ccccc12)C1CCCCN1 (stereo not drawn)	2.91µM*	i	4.11µM*	?
COC(=O)c1cc2occc2n1Cc1nc(-c2cccc(Br)c2)oc1C	.	i	.	?
CCC(C)N(C(=O)CSc1ncnc2sccc12)C1CCS(=O)(=O)C1 (stereo not drawn)	-0.4%	i	-4.0%	i
C/C(=N\NC(=O)CCC(=O)O)c1c(-c2ccccc2)c2cc(Br)ccc2[nH]c1=O	4.5%	i	6.3%	i
COc1ccc(OCC(=O)Nc2ccc(N3CCN(C(=O)c4ccco4)CC3)cc2)cc1	0.5%	i	-27.8%	i
CCN1CCN(C(=O)c2cc(COc3ccc4ncccc4c3)on2)CC1	-0.6%	i	-27.2%	16.4µM*
CCOC(=O)c1cccc(NC(=O)c2ccc3c(c2)nnn3C2CCCC2)c1	.	i	.	i
COC(=O)c1ccc(NC(=O)CSc2n[nH]c(CC(C)C)n2)cc1	.	i	.	?
Cc1ccc([C@H]2C[C@@H](n3cc(C4CC4)nn3)[C@H](O)CN2CC2CCCCC2)cc1	-5.1%	20.6µM*	-3.9%	?
COC(=O)c1ccc(NS(=O)(=O)c2ccc3[nH]c4c(c3c2)CCCCC4)cc1	.	?	.	23.1µM*
CC(C)(C)S(=O)(=O)c1cnc2c(-c3ccc(Cl)cc3)cnn2c1N	2.3%	?	-0.2%	i
Cc1ccc(NS(=O)(=O)c2ccc3c(c2)NC(=O)CCS3)c(Br)c1	-26.2%	?	-29.1%	23.1µM*!
Cc1nc2c3cc(F)ccc3n(CCN3CCCCC3)c2s1	?	?	20.6µM*	i
CCSc1oc(-c2ccco2)nc1S(=O)(=O)c1ccc(C)cc1	-14.7%	i	-10.2%	?
COc1ccc(/C=C2\SC(=S)NC2=O)cc1OS(=O)(=O)c1ccc(NC(C)=O)cc1	16.4µM*	i	20.6µM*	i
Cc1ccc(NC(=O)CN2CCN(S(=O)(=O)c3ccc(C(C)C)cc3)CC2)cc1F	.	i	.	?
CC(C)C[C@H]1CNC(=S)N1C[C@H]1CCCN1C[C@H](Cc1ccccc1)N1C[C@H](Cc2ccc(O)cc2)N(CC2CCCCCC2)C1=S	14.6µM*	?	20.6µM*	?
Cc1cc(NC(=O)c2ccccc2F)n(-c2nc3ccccc3[nH]2)n1	-18.2%	?	?	14.6µM*
CCc1ccc2nc(N(CCN(CC)CC)C(=O)c3ccco3)sc2c1	.	i	.	i
COc1cccc(C(=O)Oc2ccc(/C=N/Nc3ccc(C(=O)O)cc3)cc2OC)c1	-11.4%	i	-28.4%	i
CCOc1ccc(Nc2nc3ccccc3c3nnc(CC)n23)cc1	.	i	.	?
COc1cccc(C2C=C(c3ccc(C)cc3)Nc3c(C(=O)Nc4ccc(F)cc4)cnn32)c1OC (stereo not drawn)	.	i	.	?
CC(C)(C)OC(=O)N1CCC(c2c(C(=O)NCCN3CCCC3)cnn2-c2ccc(Cl)cc2)CC1	.	i	.	i
COCC(=O)N1CCC(Oc2ccc(C(=O)NCCCn3cccn3)cc2)CC1	0.8%	i	-0.9%	i
COc1cc2c(=O)n(Cc3ccccc3)c(=O)n(CC(=O)NCC3CCCO3)c2cc1OC (stereo not drawn)	11.5%	i	5.1%	20.6µM*
COc1cccc(OCc2cc(/C=N/Nc3ccc(C(=O)O)cc3)ccc2OC)c1	?	i	20.6µM*	i
